An excerpt weighted towards active compounds, which were near 5.3% of everything screened.
HCV inhibitor – qHTS Assay for Inhibitors of Hepatitis C Virus (HCV); Huh7.5.1 HCVcc-Cre infection, luciferase reporter, 44 h; 340,000 compounds, 3.4% hits; Potency, µM (highest dose often 41.8 µM), for inactives: at the highest dose activity change, negative = inhibition, usual class: inhibitors; AID 651820, 2012; active means well fitted inhibition curve with a large enough effect; inconclusive means small, poorly fitted or top-dose-only effect, or another doubt; inactive means no such curve, though single readings can be large or run the other way
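Antiviral activity was scored by luciferase reporter output from cells infected with HCVcc-Cre (~0.5 moi) in presence of compound, 44 h infection period, cells seeded 1,000/well 4 h prior.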
Vaccinia mCherry – qHTS for Stage-Specific Inhibitors of Vaccinia Orthopoxvirus: mCherry Reporter Primary qHTS | Vaccinia virus mCherry reporter infection, fluorescence | Potency, µM (series often up to 36.5 µM), for inactives: at the highest dose activity change, negative = inhibition, hits mostly inhibitors | 310,000 compounds, 0.63% hits; calls by dose curve; tested in A549 cells; further: nearly all actives have a fitted effect of over 35% in size
Vaccinia Venus – qHTS for Stage-Specific Inhibitors of Vaccinia Orthopoxvirus: Venus Reporter Primary qHTS | 330,000 compounds, 0.46% hits | Potency, µM (top dose mostly 36.5 µM), without a hit: at the top dose activity change, negative = inhibition, actives largely listed as inhibitors | Vaccinia virus Venus reporter expression, fluorescence; calls by dose curve; tested in A549 cells; further: nearly all actives have a fitted effect of over 30% in size
MARV entry inh – qHTS for inhibitors of binding or entry into cells for Marburg Virus; Marburg virus pseudotyped entry inhibition, cell reporter; Potency, µM (top dose mostly 37.8 µM), without a hit: top-dose activity change, negative = inhibition, actives largely listed as inhibitors; 300,000 compounds, 1.8% hits; AID 540276, 2011; calls by dose curve; tested in HEK293 cells
FMDV inh – High Throughput Screening for Foot and Mouth Disease Virus Antivirals; FMDV antiviral cell-based qHTS; Potency, µM (top dose mostly 57.9 µM), without a hit: top-dose activity change, negative = inhibition, most hits filed as inhibitors; 410,000 compounds, 1.2% hits; AID 1159524, 2015; calls by dose curve; tested in HEK293T cells; further: read-out not given here; nearly all actives have a fitted effect of over 45% in size
LASV entry inh – qHTS for Inhibitors of binding or entry into cells for Lassa Virus | Lassa virus pseudotype entry inhibition, cell reporter | Potency, µM (highest dose often 37.9 µM), without a hit: at the top dose activity change, negative = inhibition, hits mostly inhibitors | 300,000 compounds, 1.2% hits | AID 540256, 2011; calls by dose curve; tested in HEK293 cells; further: nearly all actives have a fitted effect of over 50% in size
An asterisk follows results filed as active; i = inactive; u = inconclusive; x = not tested or not shown; ! = not active in a repeat; [ ] = dose if it differs, or a comment. On the % scale 0 is the no-effect control and ±100 the full control effect; potency means the concentration at half of the fitted maximal effect.

SMILES | HCV inhibitor | Vaccinia mCherry | Vaccinia Venus | MARV entry inh | FMDV inh | LASV entry inh
COc1ccc(N2C(=O)[C@@H]3[C@@H](C2=O)[C@@H]2C=C[C@H]3C23CC3)c(OC)c1 | x | x | x | 14%[46.1 µM] | x | x
COc1ccc(C2C(C#N)=C(N)Oc3c2sc2nc(C)cc(C)c32)cc1 (stereo not given) | u | -24% | -13% | u | 40µM* | u
Cc1ccc(/C=N/Nc2nncc(-c3ccccc3)n2)o1 | u | -15% | 4% | -4%[46.1 µM] | 8% | -3%
CCCCC(=O)NC(c1ccc(Cl)cc1)c1ccc2cccnc2c1O (stereo not given) | u | 6.3µM* | u | 4µM* | -3% | u
COc1ccccc1NC(=O)Cc1csc(NC(=S)Nc2ccccc2)n1 | 13µM* | x | x | u | u | -25%
CN1CCc2cccc3c2[C@H]1Cc1ccc(O)c(O)c1-3 | u | i | -22% | -27% | u | u
N=c1sccn1Cc1ccc(Cl)cc1Cl | u | -13% | 3% | u | -17% | 26%
CN(C)c1ccc(NC(=O)CSc2nc(N)c(C(=O)Nc3ccc(N(C)C)cc3)s2)cc1 | 10µM* | 4µM* | 4µM* | u | u | u
CCC(=O)OCC(=O)N=c1sccn1Cc1ccccc1Cl | -18% | -13% | -11% | 25% | -4% | 5%
COc1ccccc1/C=C\C=N\n1c(-c2ccc(Cl)cc2)n[nH]c1=S | 6% | i | -24% | -17% | 50% | 10µM*
O=C(c1cccc(S(=O)(=O)N2CCc3ccccc32)c1)N1CCN(c2ccccc2)CC1 | 10µM* | -25% | -10% | u | -12% | 4µM*
COc1ccccc1N1CCN(C(=O)c2ccc(Cl)c(S(=O)(=O)NCc3ccco3)c2)CC1 | 8.9µM* | u | u | u | -25% | u
COc1cccc(-c2cc(N(C)Cc3ccco3)ncn2)c1 | x | x | x | x | -6% | x
CCOC(=O)N1CCC(NC(=O)c2ccc3c(c2)N=C(CC)c2cc(C)ccc2S3)CC1 | 3.2µM* | -26% | -26% | u | u | u
Cc1ccc(C2CC2c2n[nH]c(=S)n2-c2ccc(C)cc2)cc1 (stereo not given) | 25µM* | x | x | -11% | 5% | u
Cc1cccc(Oc2ccc(S(=O)(=O)N3CCCCC3)cc2N)c1 | 13µM* | x | x | -30% | u | u
CCN1/C(=C/c2ccc3cc(C)ccc3[n+]2CC)Sc2ccccc21 | 1.6µM* | x | x | 1µM* | 20µM* | 5.2µM*
COc1ccc(CN(C(=O)/C=C/C(=O)c2ccc(OC)cc2O)C(C(=O)NC2CCCCC2)c2ccncc2)cc1 (stereo not given) | -25% | -14% | u | u | 2% | u
CC1=Nc2cc(C(=O)NC3CCCC3)ccc2Sc2ccc(Br)cc21 | x | u | u | u | -24% | -21%[46.1 µM]
COc1ccc(CN(CCC(c2ccc(F)cc2)C2CCOC(C)(C)C2)C(=O)c2ccco2)cc1 (stereo not given) | u | -15% | -14% | 7.9µM*! | u | u
Cc1cccc(N2CCN(C(=O)CN3C(=O)COc4ccc(S(=O)(=O)N5CCCC5)cc43)CC2C)c1 (stereo not given) | x | -10% | -4% | -5%[46.1 µM] | -11% | -22%[46.1 µM]
CC(C)(CN1CCNCC1)NS(=O)(=O)c1ccc(Cl)cc1 | 4µM* | x | x | x | u | x
O=C(c1cccc(S(=O)(=O)N2CCc3ccccc32)c1)N1CCCC(C(F)(F)F)C1 (stereo not given) | 11µM* | -8% | -2% | -1% | -24% | -13%
CC1=CC(C)(C)Nc2ccc(OC(=O)C(Cc3ccccc3)N3C(=O)c4ccccc4C3=O)cc21 (stereo not given) | 19% | x | -1% | 14%[46.1 µM] | 0% | 5µM*
O=C(CCc1nc(-c2ccccc2Cl)no1)Nc1cccnc1 | 13µM* | -10% | -19% | -3%[46.1 µM] | u | x
SMILES | HCV inhibitor | Vaccinia mCherry | Vaccinia Venus | MARV entry inh | FMDV inh | LASV entry inh
COc1ccc(-c2cc(=O)oc3c(O)c(O)ccc23)cc1 | -9% | 11µM* | u | u | 0% | -4%
Cc1cc(Nc2cccc(C(F)(F)F)c2)nc2ccc(NC(=O)c3cccnc3)cc12 | x | 10µM* | 11µM* | x | 28µM* | u
CCOC(=O)C1=C(NC(=S)NC(=O)c2ccccc2)c2ccccc2CC1(C)CC (stereo not given) | u | -17% | -3% | 5.8µM* | 0% | 2.1µM*
Nc1c(C(=O)c2ccc(Cl)cc2)sc2nsc(SCCN3CCOCC3)c12 | u | 0%[7.34 µM] | -6%[7.34 µM] | 1%[46.1 µM] | u | 2%
O=C(c1ccc2c(c1)CCN2S(=O)(=O)c1ccccc1)N1CCN(c2ccc(F)cc2)CC1 | -22% | i | -12% | 7%[46.1 µM] | -11% | 0%[46.1 µM]
CCCC(=O)NC(c1ccc(C)cc1)c1ccc2cccnc2c1O (stereo not given) | 3.5µM* | u | u | 2.8µM* | -16% | u
Cc1cnc(CNC(=O)c2c3n(c(C)cc2=O)-c2ccccc2SC(c2ccsc2)C3)cn1 (stereo not given) | x | -12% | -10% | x | -15% | x
CC(=O)/C(C#N)=C1\NC(=O)C(Cc2ccccc2C)S1 (stereo not given) | 8% | u | 80% | u | 10% | u
COC(=O)[C@](NC(C)=O)(Nc1nc2ccc(S(C)(=O)=O)cc2s1)C(F)(F)F | x | x | x | 0% | x | x
COc1cccc(-c2cc(NC=O)c3ncc(-c4ccc(OC)c(OC)c4)n3c2)c1 | x | u | u | x | -27% | x
COc1ccc(N2CCN(C(=O)c3ccc4c(c3)CCN4S(=O)(=O)c3ccccc3)CC2)cc1 | u | -7% | -19% | 9%[46.1 µM] | 3% | -5%[46.1 µM]
CN(Cc1ccccc1)C(=O)Nc1c(Cl)cccc1Cl | x | 5% | 3% | x | 2% | x
CCOC(=O)c1cnc(N2CCN(c3ccc(C)cc3C)CC2)c2ccccc12 | x | -6%[7.34 µM] | -5%[7.34 µM] | x | -3% | u
COc1ccc(OC)c(CN2C(=O)CSCC2(C)C(=O)NC(C)C)c1 (stereo not given) | x | -9% | -4% | x | -2% | x
COc1ccc(NC(=O)Cc2csc(NC(=O)Nc3ccccc3OC)n2)c(OC)c1 | -28% | u | -16% | u | u | -2%
O=CN1CCCN(C(=O)c2cc(NC(=O)c3ccccc3)cc3ncn(C4CCCC4)c23)CC1 | x | -11% | -3% | x | 5% | x
CC(=O)Nc1ccc(N2C(C(C)=O)=NN(c3ccc(Cl)cc3)C2c2sccc2C)cc1 (stereo not given) | u | x | x | 21µM* | u | u
CCn1ccnc1CN(C)Cc1cn(-c2ccccc2)nc1-c1ccc(OC)cc1F | u | -15% | -6% | 10µM* | -17% | u
Fc1ccc(-c2csc3ncnc(N4CCN(c5ccccc5)CC4)c23)cc1 | -14% | -20% | -5% | u | -29% | u
CCOc1cc(/C=C2\COc3ccccc3C2=O)ccc1OCC(=O)N(C)C | u | -4% | -27% | u | 28µM* | u

From PubChem
